# D2 ag-1: Beta-Arrestin HTS for Positive Allosteric Modulators of the Human D2 Dopamine Receptor: Agonists | DiscoveRx PathHunter D2 beta-arrestin, luminescence, 90 min; 100% = 57 uM dopamine signal | hit rate 0.084% among 360,000 | D(2) dopamine receptor (Homo sapiens), P14416 | activation, % (concentration not given with the values); in the data active means activation above about 40%; inconclusive means between about 15% and that limit
# Target sequence (P14416 whole entry, looked up): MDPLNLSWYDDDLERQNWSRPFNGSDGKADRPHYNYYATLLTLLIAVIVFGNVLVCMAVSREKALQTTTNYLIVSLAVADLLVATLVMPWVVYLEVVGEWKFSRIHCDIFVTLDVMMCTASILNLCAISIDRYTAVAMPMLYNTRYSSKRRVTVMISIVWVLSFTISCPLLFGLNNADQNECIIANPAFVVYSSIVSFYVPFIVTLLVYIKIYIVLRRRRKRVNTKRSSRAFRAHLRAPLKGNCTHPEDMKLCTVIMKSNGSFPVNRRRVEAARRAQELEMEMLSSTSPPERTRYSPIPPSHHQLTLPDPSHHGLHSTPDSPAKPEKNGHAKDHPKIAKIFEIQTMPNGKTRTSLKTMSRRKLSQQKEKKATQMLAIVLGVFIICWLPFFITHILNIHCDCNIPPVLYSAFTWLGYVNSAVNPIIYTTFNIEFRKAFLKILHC
#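 Agonist mode: compounds alone added to overnight-plated D2 PathHunter cells for 90 min at 37 C, with 57 uM final dopamine (EC100) defining full response. Beta-arrestin recruitment detected by chemiluminescent reagent, read after 1 h at ambient temperature.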
# D2 ag-2: HTS Assay for Allosteric Agonists of the Human D2 Dopamine Receptor: Primary Screen for Agonists; D(2) dopamine receptor (Homo sapiens), P14416; HEK293 T-REx D2 cells, calcium flux agonist mode; activation, % at 2 µM; hit rate 0.53% among 340,000; AID 485358, 2010;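 active means activation over 3 SD above normal in the single-dose calcium agonist read, cut at about 30% in these data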
#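 HEK293 Trex D2 cells, tetracycline-induced, o/n 30 C 5% CO2; no-wash Ca dye, RT 30–90 min; 10-cycle baseline, 23 nl cpd added, kinetic Ca read 180 s; agonist hits = positive Ca response.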
# D2 antag: HTS Assay for Allosteric Antagonists of the Human D2 Dopamine Receptor: Primary Screen for Antagonists; D(2) dopamine receptor (Homo sapiens), P14416; HEK293 TREx D2 cells, calcium flux, dopamine EC80; inhibition, % at 10 µM; hit rate 2% among 340,000; AID 485344, 2010; in the data active means inhibition above about 30%; inactive means below that, where a call was filed
#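 Dopamine at EC80 is the agonist stimulus; test compounds precede it by 180 s. Calcium flux read kinetically in a force-coupled, inducible HEK293 T-REx D2 cell line.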
# D2 PAM-1: HTS Assay for Positive Allosteric Modulators of the Human D2 Dopamine Receptor: Primary Screen for Potentiators. HEK293 T-REx D2, calcium flux, EC20 dopamine potentiation. hit rate 0.34% among 340,000. potentiation, % at 10 µM. D(2) dopamine receptor (Homo sapiens), P14416;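 active means potentiation over 3 SD above the plate norm, cut at about 30% in these data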
#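 Primary screen. Calcium kinetics in induced HEK293 T-REx D2 cells: compound pre-addition 180 s, EC20 dopamine, 180 s more.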
# D2 PAM-2: Beta-Arrestin HTS for Positive Allosteric Modulators of the Human D2 Dopamine Receptor: Potentiators; AID 624464, 2012; hit rate 0.23% among 360,000; potentiation, % (concentration not given with the values); D(2) dopamine receptor (Homo sapiens), P14416; DiscoveRx D2 beta-arrestin cells, luminescence, 90 min; 100% = 57 uM dopamine signal; in the data active means potentiation above about 50%; inconclusive means mostly about 30% to 49%
#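 D2 cells co-treated with compound plus 50 nM dopamine (EC20) for 90 min at 37 deg C to detect potentiation. Beta-arrestin recruitment was read as enzyme-fragment luminescence after 1 h at ambient temperature. Full response was set by 57 uM dopamine.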
# A number is an active result; n = inactive; u = inconclusive; x = no result given. Hits are enriched below; roughly 2.4% of the tested compounds scored in any of these assays.
SMILES,D2 ag-1,D2 ag-2,D2 antag,D2 PAM-1,D2 PAM-2
CS(=O)(=O)c1ccc(Oc2ccc(-c3nnco3)cc2)c([N+](=O)[O-])c1,n,n,n,41.3,n
Cc1nc(N2CCN(Cc3ccc4c(c3)OCO4)CC2)c2cc(-c3ccccc3)sc2n1,n,n,n,n,n
CN(C)c1ccc(-c2ccnc3c2CC(C)(C(=O)NCC2CC2)O3)cc1 (configuration not stated),n,x,x,x,n
O=C(Nc1ccc(F)c(Cl)c1)c1ccc2c(c1)OCO2,n,n,n,n,n
COc1cccc(/C=N/NC(=O)CNC(=O)c2ccncc2)c1O,n,n,n,64.8,n
CS(=O)(=O)c1nc(S(=O)(=O)c2ccc(Cl)cc2)c(NCc2ccccn2)s1,n,n,n,30,n
CN(Cc1ccccc1)C(=O)Cn1c(=O)c2cccn2c2ccc(F)cc21,x,n,x,n,x
COc1ccccc1NC(=O)CSc1nnc(-c2ccco2)n1N,n,n,34,n,n
Cc1c(NS(=O)(=O)c2ccc(NCCN3CCOCC3)c([N+](=O)[O-])c2)c(=O)n(-c2ccccc2)n1C,n,n,n,31,n
COc1ccc(C2=NN(C(=O)CSc3nc(=O)n4cc(C)ccc4n3)C(c3ccc(C)cc3)C2)cc1 (configuration not stated),n,n,40.6,n,n
C/C(=N\NC(=S)NCc1ccccc1)c1ccc(C)o1,n,n,n,n,n
COc1ccc(C2=Nc3ccc(C)cc3NC(c3ccc(Cl)cc3)=N2)cc1,x,n,x,n,x
COc1ccc(CN2CCC(C(=O)c3cccc(Cl)c3)CC2)cc1,n,x,x,n,n
COc1ccccc1N1CCN(CCN(C(=O)c2ccc(F)cc2)c2ccccn2)CC1,n,n,60.6,n,n
CCOC(=O)c1sc2nc(CSc3ccccc3)nc(N3CCC(C(N)=O)CC3)c2c1C,n,n,n,n,n
O=C(NC(Nc1nc2ccc([N+](=O)[O-])cc2s1)(C(F)(F)F)C(F)(F)F)c1ccccc1Cl,n,n,n,n,n
O=C(NC1CCN(Cc2ccccc2)CC1)c1ccc(S(=O)(=O)NCc2ccco2)cc1,n,n,36,n,n
COc1ccc(NC(=O)N2CCN(S(C)(=O)=O)CC2)cc1,n,n,34.1,n,n
CCN(CC)S(=O)(=O)c1ccc(C(=O)N2CCN(C(=O)c3ccco3)CC2)cc1,n,x,x,n,n
O=C(CSc1nnc(-c2ccco2)n1CC1CCCO1)N1CCCCC1 (configuration not stated),n,n,n,n,n
COc1cccc(NC(=O)N2CCC(NC(=O)c3ccco3)CC2)c1,n,n,n,n,n
Cc1cccc(OC(=O)c2cc(-c3ccc4c(c3)OCCO4)on2)c1C,x,n,x,n,x
CCc1c(C)sc2nc(C(C)C)nc(SCC(=O)N3CCc4ccccc4C3)c12,n,n,43.7,n,n
Cc1ccc(Nc2nc3ccccc3nc2Nc2c(C)n(C)n(-c3ccccc3)c2=O)cc1,n,n,n,n,n
Cc1ccccc1CNC(=O)c1ccc2sc([C@H]3C[C@H](O)[C@@H](CO)O3)nc2c1,n,x,x,x,n
SMILES,D2 ag-1,D2 ag-2,D2 antag,D2 PAM-1,D2 PAM-2
CCN1CCN(Cc2nc3cc(NC(=O)c4ccccc4[N+](=O)[O-])ccc3n2CC)CC1,x,n,x,n,x
COc1ccc(N2CC(NC(=O)c3ccc(Br)o3)CC2=O)cc1 (configuration not stated),x,n,x,n,x
CCOc1ccc(CCNC(=O)c2sc3nc4n(c(=O)c3c2C)CCC4)cc1OCC,n,n,30,n,n
CCN(CCCNc1cc2c(c(N)c1S(=O)(=O)O)C(=O)c1ccccc1C2=O)c1ccccc1,n,x,x,x,n
Cc1ccccc1CSCCNC(=O)CN(c1ccccc1)S(=O)(=O)N(C)C,x,n,x,n,x
CCOC(=O)Cn1nc(Cc2ccccc2)c2ccccc2c1=O,n,n,n,43,n
Cc1cc(=O)oc2c3c(cc(OCC(=O)NC(Cc4ccc(Cl)cc4)C(=O)O)c12)OC(C)(C)CC3 (configuration not stated),n,n,36,n,n
Cn1c(C(=O)NCc2ccccc2Cl)cc2sc(Cl)cc21,x,n,x,n,x
N#Cc1ccc(COc2cccc3cccnc23)cc1,n,n,n,31,n
CCOC(=O)c1[nH]c2c(c1-c1ccccc1)C(=O)CC(c1ccccc1)C2 (configuration not stated),n,n,31,n,n
Cc1ccnn1CC(=O)N/N=C/c1cn[nH]c1-c1ccccc1,n,n,43.9,n,n
COc1ccc(OC)c(NC(=O)CCN2CCN(Cc3ccccc3)CC2)c1,n,36,n,n,n
CCN(CC)CCN1C(=O)C(=O)/C(=C(/O)c2ccc(C)cc2)C1c1ccncc1 (configuration not stated),x,n,n,n,x
COCCNc1nc2c(c(=O)n(C)c(=O)n2C)n1Cc1cccc(C)c1,n,n,n,n,n
COc1cccc(-c2nnc3sc(C4CCCCC4)nn23)c1,n,n,n,n,n
CCN(CC)C(=O)[C@H]1C[C@H](CC(=O)NCc2ccc(OC)c(OC)c2)C(=O)N2CCc3c([nH]c4ccc(Cl)cc34)[C@]12C,n,x,x,x,n
Cc1cc(N2CCC(N(C)C3CCCC3)CC2)nc2cc(O)ccc12,n,n,47.8,n,n
CC1CCN(CCCNC(=O)COc2cc(=O)n(C)c3ccccc23)CC1,n,n,34,n,n
COc1cc2nc(Nc3ccc(C)c(C)c3)nc(N)c2cc1OC,n,n,30.4,n,n
NC(=S)N=Nc1c(O)n(Cc2ccc(Br)cc2)c2ccccc12,n,n,n,n,52
COC(=O)c1c(SC)nc2ccccc2c1OCc1ccc(C)cc1,x,n,x,n,x
Cc1ccc(F)c(S(=O)(=O)NC(=O)C2(C)CCN2C(=O)c2cccc3ccccc23)c1 (configuration not stated),u,x,x,x,61.7
O=C(COC(=O)CC1SC(N2CCCC2)=NC1=O)Nc1ccc(Br)cc1 (configuration not stated),n,n,30.7,n,n
Cc1ccc(S(=O)(=O)N(C)C)cc1NC(=S)N(CCC#N)Cc1cccnc1,n,n,43,n,n
CCOC(=O)c1ccccc1NC(=O)Cn1ncc2c1-c1ccccc1OC2,x,n,x,n,x

# Bioassay records as filed in PubChem BioAssay.
